Experimental data published in ChEMBL document CHEMBL4513135, “CO-ADD screening of IQOG CSIS (Spain) compounds”.
Where “and” joins values, the source holds several entries; their conditions need not be identical. Equal values may be shown once. Measured potencies and affinities stand elsewhere.

System: Klebsiella pneumoniae
Conditions: Concentration 32 ug.mL-1; ASSAY_TEST Inhibition of Bacterial Growth; detection method Absorption (OD600); MEDIA CAMHB; plate type 384well; NBS; CORNING #3640; time 18 hr, 32 ug/mL

Structure (SMILES) | Inhibition
CN(C)c1nc(N)c(C#N)cc1C#N.Cl | -3.22% and 8.57%
COc1ccc(-c2c(C#N)c(=O)oc3c2ccc2ccccc23)cc1 | 4.75% and -0.52%
COc1cccc(C2c3c(ccc4ccccc34)OC(=N)C2(Br)C#N)c1 (stereo not given) | 14.84% and 5.04%
C#CCN(C)c1nc(N)c(C#N)cc1C#N | 17.2% and 7.82%
CC(=O)Nc1nn(C)c2nc3nc4c(c(N)c3cc12)CCCC4 | 12.62% and 9.74%

System: Candida albicans
Conditions: 32 ug/mL

Structure (SMILES) | Inhibition
CN(C)c1nc(N)c(C#N)cc1C#N.Cl | 3.18% and 2.67%
COc1ccc(-c2c(C#N)c(=O)oc3c2ccc2ccccc23)cc1 | 2.65% and 6.62%
C#CCN(C)Cc1cc2cc(OCCCCC3CCN(Cc4ccccc4)CC3)ccc2n1C.Cl | 2.11%
N#Cc1c(N)nc(S)c(C#N)c1-c1ccccc1 | 0.7%
CC(=O)Oc1ccc(C=C2N=C(c3ccccc3)OC2=O)cc1 | -0.21%
N#CC1=C(N)Oc2c(ccc3ccccc23)C1c1cccc([N+](=O)[O-])c1 (stereo not given) | 2.35%
C#CCN(C)c1nc(NCCC2CCN(Cc3ccccc3)CC2)c(C#N)cc1C#N.Cl | -0.31%
Cn1c(C(=O)O)cc2ccccc21 | 24.1%
COc1cccc(C2c3c(ccc4ccccc34)OC(=NBr)C2(Br)C#N)c1 (stereo not given) | 26.4%
N#Cc1c(N)nc(NCCCCC2CCN(Cc3ccccc3)CC2)c(C#N)c1-c1ccccc1 | 2.22%
C=C1CN(C)c2c(C#N)cc(C#N)c(=S)n21 | 4.91%
C/C(Cc1ccccc1)=N/NC(=O)c1c[nH]c2ccc(O)cc12 | 0.37%
COc1cc(Br)c(C=O)cc1OC | 3.94%
CC1Cc2c(Br)nc3nc4c(c(N)c3c2NC1=O)CCCC4 (stereo not given) | -0.9%
N#CC1=C(Cl)Oc2c(ccc3ccccc23)C1c1ccccc1 (stereo not given) | 4.15%
CC(C)(C)OC(=O)Nc1ccc(Cl)cn1 | -0.26%
Cn1ccnc1C1c2ccc3cccnc3c2Oc2nc3c(c(N)c21)CCC3 (stereo not given) | 2.9%
COc1cc(C2c3c(nc4c(c3N)CCC4)Oc3ccc4ccccc4c32)ccc1O (stereo not given) | -1.69%

Structure (SMILES) | Inhibition
C#CCN(C)Cc1cc2cc(OCCCCC3CCN(Cc4ccccc4)CC3)ccc2n1C | 2.73%
N#Cc1c(N)nc2c(c1-c1ccccc1)CN(Cc1ccccc1)CC2 | 1.07%
CC#CCN.Cl | 3.96%
NC(=O)N/N=C/c1c[nH]c2ccccc12 | 0.31%
COC(=O)/C(=C/c1ccc(O)cc1)NC(=O)c1ccccc1 | 1.73%
CC1Cc2ccccc2N1/N=C/c1ccccc1 (stereo not given) | -2.78%
N#Cc1cccnc1N | 1.57%
C#CCN(C)c1cc(C)nc(C)n1 | 5.55%
COc1ccc(C2C(C#N)=C(N)Oc3ccc4ccccc4c32)cc1 (stereo not given) | 1.62%
C#CCNc1nc(NC2CCN(Cc3ccccc3)CC2)c(C#N)c(-c2ccccc2)c1C#N | 5.21%
COc1ccc(-c2cc(-c3cc4c(C)cc(C)cc4nc3Cl)cc(=O)[nH]2)cc1 | 1.74%
CC(=O)NC=C1C(=O)OC(C)(C)OC1=O | 0.54%
Cc1ccc(C2c3c(Cl)nnnc3Oc3ccc4ccccc4c32)cc1 (stereo not given) | 2.22%
CC(=O)NCCc1ccccc1 | 1.13%
CCOC(=O)c1cc2cc(OC)ccc2n1C | 0.11%
N#Cc1cc2c(N)c3c(nc2nc1N1CCCCC1)CCCC3 | 1.35%
COc1ccc(C2c3c(ccc4ccccc34)OC(=NBr)C2(Br)C#N)cc1OC (stereo not given) | 18%
Cn1c(CO)cc2cc(OCCCC3CCN(Cc4ccccc4)CC3)ccc21 | 2.07%

System: Cryptococcus neoformans
Conditions: Concentration 32 ug.mL-1; ASSAY_TEST Inhibition of Fungal Growth; detection method Resazurin; Absorption (OD600-OD570); plate type 384well; NBS; CORNING #3640

Structure (SMILES) | Inhibition [%]
C#CCN(C)Cc1cc2cc(OCCCCC3CCN(Cc4ccccc4)CC3)ccc2n1C.Cl | -16.02
N#Cc1c(N)nc(S)c(C#N)c1-c1ccccc1 | 1.04
CC(=O)Oc1ccc(C=C2N=C(c3ccccc3)OC2=O)cc1 | -12.33
N#CC1=C(N)Oc2c(ccc3ccccc23)C1c1cccc([N+](=O)[O-])c1 (stereo not given) | -36.01
C#CCN(C)c1nc(NCCC2CCN(Cc3ccccc3)CC2)c(C#N)cc1C#N.Cl | 0.75
Cn1c(C(=O)O)cc2ccccc21 | 5.37
COc1cccc(C2c3c(ccc4ccccc34)OC(=NBr)C2(Br)C#N)c1 (stereo not given) | -22.56
N#Cc1c(N)nc(NCCCCC2CCN(Cc3ccccc3)CC2)c(C#N)c1-c1ccccc1 | 0.12
C=C1CN(C)c2c(C#N)cc(C#N)c(=S)n21 | -13.76
C/C(Cc1ccccc1)=N/NC(=O)c1c[nH]c2ccc(O)cc12 | 4.37
COc1cc(Br)c(C=O)cc1OC | -3.9
CC1Cc2c(Br)nc3nc4c(c(N)c3c2NC1=O)CCCC4 (stereo not given) | -91.63
N#CC1=C(Cl)Oc2c(ccc3ccccc23)C1c1ccccc1 (stereo not given) | -59.47
CC(C)(C)OC(=O)Nc1ccc(Cl)cn1 | -54
Cn1ccnc1C1c2ccc3cccnc3c2Oc2nc3c(c(N)c21)CCC3 (stereo not given) | -104.91
COc1cc(C2c3c(nc4c(c3N)CCC4)Oc3ccc4ccccc4c32)ccc1O (stereo not given) | -4.01
C#CCN(C)Cc1cc2cc(OCCCCC3CCN(Cc4ccccc4)CC3)ccc2n1C | -48.77

Structure (SMILES) | Inhibition [%]
N#Cc1c(N)nc2c(c1-c1ccccc1)CN(Cc1ccccc1)CC2 | -3.99
CC#CCN.Cl | -2.53
NC(=O)N/N=C/c1c[nH]c2ccccc12 | -3.05
COC(=O)/C(=C/c1ccc(O)cc1)NC(=O)c1ccccc1 | -3.07
CC1Cc2ccccc2N1/N=C/c1ccccc1 (stereo not given) | -3.88
N#Cc1cccnc1N | -34.57
C#CCN(C)c1cc(C)nc(C)n1 | -42.1
COc1ccc(C2C(C#N)=C(N)Oc3ccc4ccccc4c32)cc1 (stereo not given) | -30.57
C#CCNc1nc(NC2CCN(Cc3ccccc3)CC2)c(C#N)c(-c2ccccc2)c1C#N | -52.49
COc1ccc(-c2cc(-c3cc4c(C)cc(C)cc4nc3Cl)cc(=O)[nH]2)cc1 | 0.64
CC(=O)NC=C1C(=O)OC(C)(C)OC1=O | -4.92
Cc1ccc(C2c3c(Cl)nnnc3Oc3ccc4ccccc4c32)cc1 (stereo not given) | -3.15
CC(=O)NCCc1ccccc1 | -3.47
CCOC(=O)c1cc2cc(OC)ccc2n1C | -3.08
N#Cc1cc2c(N)c3c(nc2nc1N1CCCCC1)CCCC3 | -98.63
COc1ccc(C2c3c(ccc4ccccc34)OC(=NBr)C2(Br)C#N)cc1OC (stereo not given) | -72.67
Cn1c(CO)cc2cc(OCCCC3CCN(Cc4ccccc4)CC3)ccc21 | -53.31
